# According to ChEMBL document CHEMBL3988442, “University of Dundee, Small-Polar-MMV Screening Library” (2021):
# For some of these results: Results with a measured potency or affinity are listed apart.
# Assays:
# Set-up in all cases: scale not given: direction of the effect not stated beside the values
# [1] = target: Protein translocase subunit SecA (Escherichia coli (strain K12)) (UniProt P10408); assay: Assay to Identify E. coli SecA ATPase Inhibitors; format: functional; settings: 30 µM
# [2] = target: T1, Ubiquitin-activating enzyme e1, putative (Leishmania donovani (strain BPK282A1)) (UniProt E9BSI1); assay: Leishmania donovani Ubiquitin Activating Enzyme (LdE1); format: functional; settings: 30 µM
# T1 sequence (whole entry): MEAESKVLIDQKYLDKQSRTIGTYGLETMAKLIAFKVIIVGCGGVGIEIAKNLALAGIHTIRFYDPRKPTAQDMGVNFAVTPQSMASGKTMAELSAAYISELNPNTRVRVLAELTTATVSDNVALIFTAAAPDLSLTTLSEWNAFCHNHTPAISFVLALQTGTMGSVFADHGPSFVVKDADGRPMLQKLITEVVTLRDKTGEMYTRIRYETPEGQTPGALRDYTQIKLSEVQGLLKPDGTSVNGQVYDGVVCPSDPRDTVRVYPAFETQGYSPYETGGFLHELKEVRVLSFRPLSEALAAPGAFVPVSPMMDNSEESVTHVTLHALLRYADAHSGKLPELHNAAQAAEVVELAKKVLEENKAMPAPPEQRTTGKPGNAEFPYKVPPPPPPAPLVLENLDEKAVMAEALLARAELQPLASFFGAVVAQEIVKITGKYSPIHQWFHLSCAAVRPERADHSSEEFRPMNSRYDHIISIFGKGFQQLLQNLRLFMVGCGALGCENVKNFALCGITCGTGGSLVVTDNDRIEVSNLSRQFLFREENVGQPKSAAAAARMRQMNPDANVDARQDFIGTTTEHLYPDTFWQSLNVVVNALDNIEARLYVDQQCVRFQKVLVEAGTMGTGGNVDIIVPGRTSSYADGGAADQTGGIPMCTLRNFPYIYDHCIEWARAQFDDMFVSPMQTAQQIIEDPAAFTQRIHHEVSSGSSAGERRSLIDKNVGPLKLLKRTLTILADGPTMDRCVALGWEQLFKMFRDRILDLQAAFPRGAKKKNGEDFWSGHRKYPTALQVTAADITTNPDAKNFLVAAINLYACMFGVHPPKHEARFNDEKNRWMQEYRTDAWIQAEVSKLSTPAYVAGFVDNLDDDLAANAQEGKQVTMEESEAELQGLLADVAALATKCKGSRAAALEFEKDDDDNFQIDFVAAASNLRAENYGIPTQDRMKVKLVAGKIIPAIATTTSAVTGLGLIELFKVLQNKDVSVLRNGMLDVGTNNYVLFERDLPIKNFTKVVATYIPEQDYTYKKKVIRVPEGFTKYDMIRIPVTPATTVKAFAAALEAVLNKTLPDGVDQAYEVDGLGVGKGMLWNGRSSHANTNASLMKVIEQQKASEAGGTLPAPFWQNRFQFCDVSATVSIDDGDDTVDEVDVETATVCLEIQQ
# [3] = target: AMP-activated protein kinase, AMPK (Homo sapiens) (UniProt P54646+O43741+P54619+Q9UGJ0+Q9Y478+Q13131+Q9UGI9); assay: AMP-dependent Kinase enzyme assay. An in vitro enzyme assay that detects ADP turnover that is directly proportional to AMPK activity. This uses naive AMPK that is activated during the assay with MK-8722; format: functional; settings: 30 µM
# [4] = target: Sialic acid-binding Ig-like lectin 9 (Homo sapiens) (UniProt Q9Y336); assay: Hs-Siglec9 ALPHAscreen SOP 20170721; settings: 10 µM
# Trypanosoma cruzi = assay: Trypanosoma cruzi phosphomannomutase and mannose-1-phosphate guanylyltransferase assay; format: functional; settings: 10 µM
# [5] = target: T2, Arginase-2, mitochondrial (Homo sapiens) (UniProt P78540); assay: in vitro enzyme assay to detect the production of urea directly proportional to the activity of Arginase II; format: functional; settings: 33.3 µM; note: in the data most compounds retested in dose-response had high values
# T2 sequence (whole entry): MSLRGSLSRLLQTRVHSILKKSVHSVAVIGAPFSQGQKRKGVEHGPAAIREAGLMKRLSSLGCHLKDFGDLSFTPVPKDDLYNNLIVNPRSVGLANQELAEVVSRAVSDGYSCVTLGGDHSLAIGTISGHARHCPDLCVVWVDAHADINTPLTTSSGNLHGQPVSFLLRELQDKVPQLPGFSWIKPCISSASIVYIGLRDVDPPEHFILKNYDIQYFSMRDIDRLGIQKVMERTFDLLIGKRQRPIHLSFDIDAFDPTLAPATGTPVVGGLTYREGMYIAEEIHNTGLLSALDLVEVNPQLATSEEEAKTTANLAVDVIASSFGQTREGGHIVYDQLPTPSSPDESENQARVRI
# [6] = target: T3, Proteasome subunit beta (Trypanosoma cruzi) (UniProt O96673); assay: Trypanosoma cruzi proteasome chymotrypsin-like activity (TcProtChymo) assay.; note: in the data most compounds retested in dose-response had high values; format: functional; settings: 9.37 µM
# T3 sequence (whole entry): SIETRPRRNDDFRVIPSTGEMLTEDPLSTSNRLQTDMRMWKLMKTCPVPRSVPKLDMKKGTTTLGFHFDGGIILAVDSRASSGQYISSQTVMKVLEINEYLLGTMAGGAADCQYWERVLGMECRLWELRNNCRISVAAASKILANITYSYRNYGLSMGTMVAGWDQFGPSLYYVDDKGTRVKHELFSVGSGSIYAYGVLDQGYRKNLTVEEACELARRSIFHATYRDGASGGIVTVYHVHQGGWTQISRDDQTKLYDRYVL
# Homo sapiens = species on record: Homo sapiens; assay: To identify inhibition of the IFN signalling (Jak-Stat) pathway via expression of an eGFP reporter gene under the control of an IFN-stimulated response element (ISRE) containing MxA promoter.; format: functional; settings: 30 µM
# [7] = target: T4, Tyrosyl-tRNA synthetase, putative (Trypanosoma cruzi (strain CL Brener)) (UniProt Q4DSP6); assay: Trypanosoma cruzi tyrosyl tRNA synthetase (TcYRS) _High Tyrosine SOP; format: functional; settings: 30 µM; note: in the data most compounds retested in dose-response had high values
# T4 sequence (whole entry): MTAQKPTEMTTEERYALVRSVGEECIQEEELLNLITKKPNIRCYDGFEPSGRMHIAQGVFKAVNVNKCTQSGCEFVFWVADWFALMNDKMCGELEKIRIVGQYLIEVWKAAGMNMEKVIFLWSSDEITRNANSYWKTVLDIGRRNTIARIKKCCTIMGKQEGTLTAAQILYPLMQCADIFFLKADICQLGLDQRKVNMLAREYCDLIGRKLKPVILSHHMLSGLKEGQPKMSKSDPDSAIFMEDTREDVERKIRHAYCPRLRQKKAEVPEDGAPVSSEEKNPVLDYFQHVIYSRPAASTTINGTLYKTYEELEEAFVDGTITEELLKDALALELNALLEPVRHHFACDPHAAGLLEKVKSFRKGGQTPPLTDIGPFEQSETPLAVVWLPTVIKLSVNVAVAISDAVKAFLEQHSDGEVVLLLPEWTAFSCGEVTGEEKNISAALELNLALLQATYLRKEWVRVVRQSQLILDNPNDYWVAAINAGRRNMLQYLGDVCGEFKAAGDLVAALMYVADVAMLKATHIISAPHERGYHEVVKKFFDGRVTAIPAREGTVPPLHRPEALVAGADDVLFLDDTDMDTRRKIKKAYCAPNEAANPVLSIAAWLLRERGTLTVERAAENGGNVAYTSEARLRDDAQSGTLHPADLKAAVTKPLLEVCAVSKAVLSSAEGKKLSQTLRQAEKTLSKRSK
# [8] = target: T4, Tyrosyl-tRNA synthetase, putative (Trypanosoma cruzi (strain CL Brener)); assay: Trypanosoma cruzi tyrosyl tRNA synthetase (TcYRS) SOP; format: functional; settings: 30 µM
# [9] = target: Chromo domain-containing protein 1 (Saccharomyces cerevisiae (strain ATCC 204508 / S288c) (Baker's yeast)) (UniProt P32657); assay: ScCHD-1 Enzyme Inhibition Assay; format: functional; settings: 30 µM; note: in the data most compounds retested in dose-response had high values
# Chromo domain-containing protein 1 (Saccharomyces cerevisiae (strain ATCC 204508 / S288c) (Baker's yeast)), sequence (P32657 whole entry, the tested form may be a part): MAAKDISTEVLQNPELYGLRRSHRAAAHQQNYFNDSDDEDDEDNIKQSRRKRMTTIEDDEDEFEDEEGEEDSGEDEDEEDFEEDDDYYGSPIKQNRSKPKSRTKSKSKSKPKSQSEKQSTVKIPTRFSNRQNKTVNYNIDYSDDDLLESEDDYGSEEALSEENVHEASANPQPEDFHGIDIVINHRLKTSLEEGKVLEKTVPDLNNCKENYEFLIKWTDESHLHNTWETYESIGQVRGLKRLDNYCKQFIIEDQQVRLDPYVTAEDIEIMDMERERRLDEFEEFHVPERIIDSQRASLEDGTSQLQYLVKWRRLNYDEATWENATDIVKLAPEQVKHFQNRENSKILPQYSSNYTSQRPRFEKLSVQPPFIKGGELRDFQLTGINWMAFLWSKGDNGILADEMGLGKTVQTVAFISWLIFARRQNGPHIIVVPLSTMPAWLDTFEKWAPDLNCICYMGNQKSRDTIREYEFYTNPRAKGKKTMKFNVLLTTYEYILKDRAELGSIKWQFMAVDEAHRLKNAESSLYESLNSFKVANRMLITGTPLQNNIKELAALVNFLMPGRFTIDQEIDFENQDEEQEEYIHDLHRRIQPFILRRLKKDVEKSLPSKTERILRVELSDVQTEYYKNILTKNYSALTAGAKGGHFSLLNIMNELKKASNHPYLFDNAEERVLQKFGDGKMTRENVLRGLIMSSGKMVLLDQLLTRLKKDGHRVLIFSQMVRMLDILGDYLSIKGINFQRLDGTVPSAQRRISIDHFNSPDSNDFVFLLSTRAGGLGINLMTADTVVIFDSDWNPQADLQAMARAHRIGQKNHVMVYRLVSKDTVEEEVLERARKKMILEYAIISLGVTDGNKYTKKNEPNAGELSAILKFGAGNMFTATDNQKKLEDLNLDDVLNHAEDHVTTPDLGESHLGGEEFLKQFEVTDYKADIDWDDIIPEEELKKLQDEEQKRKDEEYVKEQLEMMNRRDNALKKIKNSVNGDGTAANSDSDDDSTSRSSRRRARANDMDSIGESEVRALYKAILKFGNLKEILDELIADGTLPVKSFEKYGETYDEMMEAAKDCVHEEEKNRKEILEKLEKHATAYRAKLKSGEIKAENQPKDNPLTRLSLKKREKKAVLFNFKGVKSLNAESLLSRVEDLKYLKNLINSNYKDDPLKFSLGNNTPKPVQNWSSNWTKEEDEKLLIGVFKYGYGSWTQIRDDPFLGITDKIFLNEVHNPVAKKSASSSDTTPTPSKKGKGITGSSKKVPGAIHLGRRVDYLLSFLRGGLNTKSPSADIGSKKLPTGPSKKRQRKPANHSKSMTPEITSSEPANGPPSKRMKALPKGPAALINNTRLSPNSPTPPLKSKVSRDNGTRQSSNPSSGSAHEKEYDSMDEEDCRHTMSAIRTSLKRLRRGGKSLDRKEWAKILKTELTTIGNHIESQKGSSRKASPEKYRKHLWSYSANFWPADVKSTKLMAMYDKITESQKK
# Sialic acid-binding Ig-like lectin 9 (Homo sapiens), sequence (Q9Y336 whole entry): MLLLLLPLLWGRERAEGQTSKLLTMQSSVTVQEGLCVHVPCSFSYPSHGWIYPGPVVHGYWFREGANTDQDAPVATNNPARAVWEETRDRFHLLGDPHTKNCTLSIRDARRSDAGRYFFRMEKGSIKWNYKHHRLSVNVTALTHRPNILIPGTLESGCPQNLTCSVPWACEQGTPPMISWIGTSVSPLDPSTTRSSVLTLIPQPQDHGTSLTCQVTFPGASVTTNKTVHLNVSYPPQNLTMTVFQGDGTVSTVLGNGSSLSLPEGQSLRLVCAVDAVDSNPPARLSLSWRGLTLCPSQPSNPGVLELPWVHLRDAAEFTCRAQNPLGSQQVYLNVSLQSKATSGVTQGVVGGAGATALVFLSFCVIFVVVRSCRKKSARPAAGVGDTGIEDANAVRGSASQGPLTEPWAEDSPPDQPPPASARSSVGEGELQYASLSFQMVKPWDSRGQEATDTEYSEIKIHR
# Protein translocase subunit SecA (Escherichia coli (strain K12)), sequence (P10408 whole entry): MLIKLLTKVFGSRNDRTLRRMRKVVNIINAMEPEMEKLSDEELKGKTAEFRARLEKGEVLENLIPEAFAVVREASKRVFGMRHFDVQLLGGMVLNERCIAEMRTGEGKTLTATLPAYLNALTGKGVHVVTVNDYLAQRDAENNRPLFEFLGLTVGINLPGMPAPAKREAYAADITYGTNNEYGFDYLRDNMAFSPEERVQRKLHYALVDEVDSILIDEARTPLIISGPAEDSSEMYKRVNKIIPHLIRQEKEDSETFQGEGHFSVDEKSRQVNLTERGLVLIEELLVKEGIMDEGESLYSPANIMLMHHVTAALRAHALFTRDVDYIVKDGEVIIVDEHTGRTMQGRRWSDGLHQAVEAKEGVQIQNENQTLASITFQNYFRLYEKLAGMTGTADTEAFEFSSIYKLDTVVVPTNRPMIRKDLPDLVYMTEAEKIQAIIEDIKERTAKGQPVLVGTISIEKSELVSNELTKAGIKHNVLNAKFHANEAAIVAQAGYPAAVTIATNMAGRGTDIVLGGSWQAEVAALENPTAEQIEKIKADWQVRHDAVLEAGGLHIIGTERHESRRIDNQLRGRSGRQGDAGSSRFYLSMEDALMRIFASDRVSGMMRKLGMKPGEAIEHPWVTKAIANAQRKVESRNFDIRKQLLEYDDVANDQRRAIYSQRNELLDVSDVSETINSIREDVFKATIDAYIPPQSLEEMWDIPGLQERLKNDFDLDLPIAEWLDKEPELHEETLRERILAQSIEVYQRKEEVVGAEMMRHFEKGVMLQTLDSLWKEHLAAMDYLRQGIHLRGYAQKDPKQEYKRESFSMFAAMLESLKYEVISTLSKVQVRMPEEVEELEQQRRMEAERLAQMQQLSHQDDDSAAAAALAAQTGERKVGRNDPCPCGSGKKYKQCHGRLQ
Compound,Percent Effect [1],Percent Effect [2],Percent Effect [3],Percent Effect [4],Percent Effect (Trypanosoma cruzi),Percent Effect [5],Percent Effect [6],Percent Effect (Homo sapiens),Percent Effect [7],Percent Effect [8],Percent Effect [9]
CN(C)C(=O)CS(=O)(=O)Cc1cc(Cl)c2c(c1)OCO2,-3.08%,18.4%,-1.27%,2.86%,-0.654%,3.96%,5.16%,-13.9%,6.4%,23.5%,-7.39%
Cc1ccc(Cc2cnc(NC(=O)C3CNC(=O)N3)s2)cc1F (stereo unspecified),-2.83%,8.86%,4.79%,5.91%,0.308%,1.5%,16.6%,-4.36%,-3.12%,17.7%,-8.88%
Cc1nc(C)c(C(=O)NCCNC(=O)Cc2ccccc2)s1,-3.47%,16.2%,-4.83%,1.88%,-4.36%,-2.4%,16.7%,11.2%,7.92%,18.3%,-2.99%
COc1ccc(CS(=O)(=O)CC(=O)NCc2ccccc2F)cc1F,-3.22%,7.89%,5.57%,-2.07%,-2.63%,8.28%,17.2%,-0.495%,4.25%,5.2%,-2.98%
CS(=O)(=O)N1C[C@@H]2CC[C@H](C1)N(Cc1cscn1)C2=O,-4.04%,11%,-5.85%,7.01%,6.35%,-4.39%,9.85%,3.89%,6.25%,18.5%,-6.64%
Cc1ccc(N2CCCC(NCC(=O)NCC3CC3)C2)nn1 (stereo unspecified),-4.97%,6.33%,-6.37%,2.61%,1.13%,-1.94%,15.8%,-5.61%,7.29%,15.2%,-25.7%
COc1ccccc1OC1(C(=O)O)CCN(c2nccnc2C)CC1,-2.61%,5.48%,-1.61%,9.27%,1.19%,-5.19%,9.16%,-8.06%,5.21%,23.5%,-6.84%
CC(NC(=O)NCc1cccnc1N1CCCCC1)c1nccs1 (stereo unspecified),-4.11%,7.79%,4.63%,1.05%,6.37%,-7.12%,1.01%,2.75%,5.83%,14.6%,-7.32%
COc1ccc(-c2nccnc2C2CCN(C(C)=O)CC2)cc1,-3.54%,25.7%,-4.6%,-7.08%,0.395%,-3.48%,11.7%,8.34%,1.07%,9.09%,-9.8%
CCOc1ccccc1C(CC(=O)Nc1ccccc1F)NC(C)=O (stereo unspecified),-4.23%,10.5%,0.587%,13.4%,2.82%,-1.92%,-4.18%,-32.5%,3.43%,9.76%,-4.56%
Cc1ccc(CN2CCCC3(CCN(S(C)(=O)=O)C3)C2)o1 (stereo unspecified),-3.67%,8%,11.7%,5.08%,-1.97%,-4.43%,3.96%,15.2%,6.38%,14.1%,-3.22%
